Among the test systems are HCT-15 colon; SNB-75 CNS; SNB-19 CNS; U251 CNS; PC-3 prostate; SK-MEL-5 melanoma; UACC-62 melanoma; LOX IMVI melanoma; SK-MEL-28 melanoma; SK-MEL-2 melanoma; EKVX NSCLC; SN12C renal; TK-10 renal; ACHN renal; CAKI-1 renal; CCRF-CEM leukemia; MOLT-4 leukemia; UO-31 renal; A498 renal.
Test in all cases: NCI-60 one-dose screen, 48 h (100 = growth as untreated, 0 = no growth, -100 = all killed)
What all share (conditions): 10 µM unless noted

This note sets out measurements from PubChem BioAssay (NCI).

Compounds without any hit were thinned out: in the full panel of roughly 83,000, 20% have a hit.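 The test compound was applied at a single concentration to cells in 96-well plates for 48 hours, and percent growth was recorded.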 Unmarked numbers belong to inactive results. Calls of active or inactive are those of the source. Rule for the calls: active = growth percent below 10; inactive = the rest.

As to `O=C(CCN1CCCC1)Nc1ccc2c(NCCCc3ccccc3)c3ccccc3nc2c1`, the growth in the experiment on HCT-15 colon is 36.3%; with SNB-75 CNS it was 23%; in the experiment on SNB-19 CNS, 24.6%; with U251 CNS, -58.9% (active); in the experiment on PC-3 prostate it was -0.52% (active); in the experiment on SK-MEL-5 melanoma, 67.4%. The growth with UACC-62 melanoma was 43.5%; in the experiment with LOX IMVI melanoma, -87% (active); with SK-MEL-28 melanoma it was 66.1%; with SK-MEL-2 melanoma, 38.9%; in the experiment on EKVX NSCLC, 40.8%; with SN12C renal, 14%. In addition, the growth in the experiment on TK-10 renal is 5% (active); with ACHN renal it was 33.1%; with CAKI-1 renal it was 27.5%; with CCRF-CEM leukemia, -11.8% (active); in the experiment with MOLT-4 leukemia, -18.5% (active).

`COc1cc(C2=NN(C(C)=O)C(c3cc(OC)c(OC)c(OC)c3)C2)ccc1O` (stereo unspecified): the growth in the experiment on HCT-15 colon was 4.31% (active); in the experiment on SNB-19 CNS, 34.9%; with U251 CNS, 7.85% (active); in the experiment with PC-3 prostate it was 13.1%; in the experiment with SK-MEL-5 melanoma, 6.65% (active); with UACC-62 melanoma it was 15.3%. The growth in the experiment on LOX IMVI melanoma is 34.7%; in the experiment on SK-MEL-28 melanoma, 68.2%; with EKVX NSCLC, 34.8%; in the experiment with SN12C renal, 34.2%; in the experiment with UO-31 renal, 31.8%; in the experiment on TK-10 renal it was 47.5%. The growth with ACHN renal was 30.5%; in the experiment with CAKI-1 renal, 46.4%; with A498 renal it was -14.4% (active); in the experiment with CCRF-CEM leukemia, -16.5% (active); with MOLT-4 leukemia, 0.196% (active).

For the molecule `CCC(CC)NCC(C)(C)O`, the growth in the experiment with HCT-15 colon was 101%; in the experiment on SNB-75 CNS, 98.1%; in the experiment with SNB-19 CNS it was 94.6%; in the experiment on U251 CNS, 103%; in the experiment with PC-3 prostate, 89.9%; in the experiment on SK-MEL-5 melanoma, 110%. For the same molecule, the growth in the experiment on UACC-62 melanoma is 94.4%; with LOX IMVI melanoma, 101%; in the experiment on SK-MEL-28 melanoma, 115%; with SK-MEL-2 melanoma it was 110%; with EKVX NSCLC, 102%; with SN12C renal, 97.9%. The growth with UO-31 renal was 88.2%; in the experiment with TK-10 renal, 109%; in the experiment with ACHN renal it was 102%; in the experiment on CAKI-1 renal it was 89.5%; in the experiment on CCRF-CEM leukemia, 100%; in the experiment on MOLT-4 leukemia, 103%.

For the molecule `O=C1c2cccc3c(-c4ccc5c(c4)ncn5C4CCCCC4)ccc(c23)C(=O)N1c1nc2ccccc2s1`, the growth is 59.5% with HCT-15 colon; 75.2% in the experiment on SNB-75 CNS; 94.6% in the experiment with SNB-19 CNS; 86.9% in the experiment on U251 CNS; 73.2% in the experiment with PC-3 prostate; 74.6% with SK-MEL-5 melanoma. Besides, the growth in the experiment on UACC-62 melanoma was 73%; with LOX IMVI melanoma, 84.8%; with SK-MEL-28 melanoma, 96.6%; in the experiment on SK-MEL-2 melanoma, 81.4%; in the experiment on EKVX NSCLC it was 76.4%; in the experiment on SN12C renal, 83.7%. Also, the growth is 56.3% with UO-31 renal; 84.7% in the experiment with ACHN renal; 72.8% in the experiment with CAKI-1 renal; 83% with CCRF-CEM leukemia; 81.1% with MOLT-4 leukemia.

Regarding `COc1cc2c(c(O)c1Br)C(=O)c1c(O)cc(C[C@H](C)O)cc1[C@H]2[C@H]1c2cc(C[C@H](C)O)cc(O)c2C(=O)c2c1cc(OC)c(Br)c2O`, the growth in the experiment on HCT-15 colon was 8.27% (active); with SNB-75 CNS, -6.83% (active); with U251 CNS, 10.3%; with PC-3 prostate, 16.2%; in the experiment on SK-MEL-5 melanoma, -74.1% (active); in the experiment on UACC-62 melanoma, 4.54% (active). For the same molecule, the growth with LOX IMVI melanoma was 4.77% (active); with SK-MEL-28 melanoma, 31.8%; in the experiment on SK-MEL-2 melanoma it was -38.2% (active); in the experiment on EKVX NSCLC, 9.77% (active); in the experiment with SN12C renal, 9.01% (active); in the experiment with UO-31 renal it was -29% (active). Moreover, the growth in the experiment on TK-10 renal is 37%; in the experiment with ACHN renal it was -46.1% (active); with CAKI-1 renal it was 4.31% (active); in the experiment with CCRF-CEM leukemia, 10.1%; in the experiment with MOLT-4 leukemia, -0.594% (active).

With `CC(=O)Nc1ccc(-c2ccc3c(c2)NC(=O)/C3=C\c2ccc[nH]2)cc1`, the growth in the experiment on HCT-15 colon is 92.6%; in the experiment with SNB-75 CNS, 111%; in the experiment on SNB-19 CNS, 104%; with U251 CNS, 86.6%; in the experiment with PC-3 prostate, 97.8%; with SK-MEL-5 melanoma it was 100%. Besides, the growth in the experiment on UACC-62 melanoma is 105%; in the experiment on LOX IMVI melanoma it was 84.2%; in the experiment with SK-MEL-28 melanoma, 116%; in the experiment on SK-MEL-2 melanoma, 96%; with EKVX NSCLC it was 49.5%; in the experiment on SN12C renal it was 94.6%. Further, the growth in the experiment with UO-31 renal was 38.8%; in the experiment with TK-10 renal, 70.2%; with ACHN renal, 69.5%; in the experiment on CAKI-1 renal, 78.1%; in the experiment on CCRF-CEM leukemia, 94.8%; with MOLT-4 leukemia it was 87.3%.

In the case of `CCN1C(=O)/C(=C/C(=O)OC)S/C1=N\NC(=O)c1cc2ccc1/C=C\c1ccc(cc1)/C=C\2`, the growth was 68.4% in the experiment with HCT-15 colon; 78.8% in the experiment with SNB-75 CNS; 85.6% with SNB-19 CNS; 84.4% with U251 CNS; 56.7% in the experiment on PC-3 prostate; 92.5% in the experiment on SK-MEL-5 melanoma. Further, the growth with UACC-62 melanoma is 78.6%; in the experiment on LOX IMVI melanoma, 73.5%; with SK-MEL-28 melanoma, 100%; in the experiment with SK-MEL-2 melanoma it was 94.2%; with EKVX NSCLC, 93.6%; with SN12C renal, 95%. Also, the growth was 79% with UO-31 renal; 93.4% in the experiment with ACHN renal; 89.5% in the experiment on CAKI-1 renal; 33.9% with CCRF-CEM leukemia; 37.2% in the experiment on MOLT-4 leukemia.
